We go through 8 compounds from PubChem BioAssay (Tox21).

Test [1] can be described thus: Human pregnane X receptor (PXR) small molecule agonists, qHTS cell viability counter screen (AID 1346977). Further: nearly all actives have a fitted effect of over 50% in size. An outline of the steps:
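Measures live-cell protease fluorescence (CellTiter-Fluor) in PXR-Luc HepG2 cells treated 24hr with compounds at 37C. Cells had 5hr to attach before pin transfer of DMSO solutions.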

Test [2] can be described thus: Caspase-3/7 induction in CHO-K1 cells by small molecules, qHTS cell viability counter screen (AID 1346979). Further: nearly all actives have a fitted effect of over 35% in size. An outline of the steps:
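In the same wells as the caspase read, viability of compound-treated wild-type CHO-K1 cells was assessed using CellTiter-Fluor, added after 16hr at 37C and measured by fluorescence following 1hr further incubation.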
A general note: qHTS replaces the single test concentration by a dilution series.

Test [3] can be described thus: Caspase-3/7 induction in CHO-K1 cells by small molecules, qHTS assay (AID 1346980). Further: nearly all actives have a fitted effect of over 15% in size. An outline of the steps: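 Wild-type CHO-K1 cells exposed to compounds for 17hr at 37 C, 5% CO2. Caspase-3/7 activity then measured by Caspase-Glo 3/7 luminescence after 30min at room temperature.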
A short description of test [4]: Caspase-3/7 induction in HepG2 cells by small molecules, qHTS cell viability counter screen (AID 1346981). Further: series mostly up to about 92 µM; nearly all actives have a fitted effect of over 30% in size. An outline of the steps:
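Wild-type HepG2 cells, 2,000/well, settled 5 hr at 37 C, 5% CO2 before compound addition. Viability read by CellTiter-Fluor fluorescence, reagent added after 16 hr compound exposure, then 1 hr at 37C, in the same wells as the caspase read.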

Test [5] deals with Nuclear receptor subfamily 1 group I member 2 (Homo sapiens) (UniProt O75469). Put plainly: Human pregnane X receptor (PXR) small molecule agonists, qHTS assay (AID 1346982). Further: nearly all actives have a fitted effect of over 35% in size. Further: potency means the concentration at half of the fitted maximal effect. The essentials:
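PXR-Luc HepG2 reporter cells (CYP3A4-driven luciferase) in 5% charcoal-stripped FBS medium, plated 5 h before compound addition, then treated 24 h at 37C. Luciferase read by ONE-Glo luminescence after 30 min at room temperature.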

For test [6], the target named is Nuclear receptor subfamily 1 group I member 2 (Rattus norvegicus) (UniProt Q9R1A7). Put plainly: Rat pregnane X receptor (rPXR) activation by small molecules, qHTS assay (AID 1346983). Further: nearly all actives have a fitted effect of over 20% in size. Conditions: rPXR luciferase reporter cells, One-Glo luminescence, 24 h; stronger effect = higher value. An outline of the steps:
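Cell-based rPXR activation assay: rPXR cells, 2,000 per well, rested 5hr at 37 C, then exposed to compounds in DMSO for 24 hr at 37 C. Luciferase activity read by One-Glo luminescence after 30 min at room temperature.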

The target of test [7] is Nuclear receptor subfamily 1 group I member 2 (Homo sapiens) (UniProt O75469). Description: CYP3A4 induction through human pregnane X receptor (PXR) by small molecules, qHTS assay (AID 1346984). Further: nearly all actives have a fitted effect of over 40% in size. An outline of the steps: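 DPX-2 HepG2 cells carrying a PXR response element and CYP3A4-promoter luciferase construct, treated with compounds 24 hr at 37C. Then P450-Glo CYP3A4 Luciferin-IPA substrate (3uM final) for 3 hr at 37C, One-Glo added, luminescence read.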
Nuclear receptor subfamily 1 group I member 2 (Homo sapiens), sequence (O75469 whole entry, looked up): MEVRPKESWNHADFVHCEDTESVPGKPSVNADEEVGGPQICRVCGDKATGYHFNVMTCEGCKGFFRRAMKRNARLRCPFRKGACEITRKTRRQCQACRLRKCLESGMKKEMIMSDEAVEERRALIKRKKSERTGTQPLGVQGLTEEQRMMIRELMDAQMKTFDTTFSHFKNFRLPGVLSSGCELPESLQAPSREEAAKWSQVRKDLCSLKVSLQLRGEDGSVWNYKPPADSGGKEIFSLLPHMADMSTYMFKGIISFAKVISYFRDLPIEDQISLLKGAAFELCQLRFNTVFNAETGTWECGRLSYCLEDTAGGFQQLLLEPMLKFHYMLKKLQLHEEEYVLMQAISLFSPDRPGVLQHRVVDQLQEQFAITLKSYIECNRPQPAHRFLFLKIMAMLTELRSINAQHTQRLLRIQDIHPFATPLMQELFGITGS

Test [8] shares this target. Put plainly: Human pregnane X receptor (PXR) activation by small molecules, qHTS assay (AID 1346985). Further: nearly all actives have a fitted effect of over 40% in size. An outline of the steps:
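DPX-2 cells (HepG2 co-transfected with a PXR response element and a CYP3A4-promoter luciferase construct) were seeded at 2,000 per well, rested 5 hr at 37C, then exposed to DMSO-dissolved compounds for 24 hr. Activation was read as luciferase luminescence.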

The target of test [9] is Acetylcholinesterase (Homo sapiens) (UniProt P22303). Description: Acetylcholinesterase (AChE) small molecule antagonists: colormetric cell-based qHTS assay (AID 1347395; calls by dose curve; further: nearly all actives have a fitted effect of over 30% in size; further: potency means the concentration at half of the fitted maximal effect). An outline of the steps:
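Endogenous AChE of human neuroblastoma SH-SY5Y cells was measured with an Ellman-type DTNB/acetylthiocholine mix. Compound pretreatment lasted 30 min at 37 C; substrate reaction ran 90 min at 37 C.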

Test [10] has the same target. Description: Acetylcholinesterase (AChE) small molecule antagonists: enzyme-based qHTS assay (AID 1347397; calls by dose curve; further: nearly all actives have a fitted effect of over 55% in size). Conditions: Potency: AChE enzyme activity inhibition; outcome: AChE enzyme activity inhibition. An outline of the steps:
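Recombinant human AChE (50 mU/mL) preincubated with compound 30 min at room temperature; acetylthiocholine plus DTNB then added, and thiocholine formation read colorimetrically after 10 min at room temperature. DMSO served as vehicle control.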

Test [11] has the same target. Put plainly: Acetylcholinesterase (AChE) small molecule antagonists: fluorescence cell-based qHTS assay (AID 1347398; calls by dose curve; further: nearly all actives have a fitted effect of over 50% in size; further: potency means the concentration at half of the fitted maximal effect). Conditions: Potency: AChE activity; outcome: AChE activity. An outline of the steps:
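SH-SY5Y cells (2000/well), attached overnight, incubated with compound 30 min at 37 C. Acetylthiocholine plus Thiolite Green then added for 40 min at room temperature. Thiocholine fluorescence (Ex/Em 490/520 nm) reports cellular AChE activity.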

Test [12] has the same target. Description: Acetylcholinesterase (AChE) small molecule antagonists: enzyme-based qHTS assay with human liver microsomes (AID 1347399; calls by dose curve; further: nearly all actives have a fitted effect of over 60% in size). Conditions: Potency: qHTS inhibition; outcome: qHTS inhibition. An outline of the steps:
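Recombinant human AChE (50 mU/mL in the enzyme mix) and human liver microsomes (0.25 mg/mL final) were preincubated with compound and NADPH (0.25 mg/mL final) for 30 min at 37 C. Acetylthiocholine/DTNB was then added; thiocholine was read colorimetrically after 10 min at room temperature.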

Test [13] addresses Cytochrome P450 2C19 (Homo sapiens) (UniProt P33261). Description: Cytochrome P450 Family 2 Subfamily C Member 19 (CYP2C19) small molecule antagonists: luciferase reporter qHTS assay (AID 1671197). Further: nearly all actives have a fitted effect of over 65% in size. Further: potency means the concentration at half of the fitted maximal effect. The essentials:
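Quantitative high-throughput screen of the Tox21 library using CYP2C19 with proluciferin substrate. Reaction: NADPH regeneration, 37C, 1 h, after 10 min compound preincubation at room temperature. Readout: luminescence.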
For orientation: Reporter assays use an easily measured gene product as a stand-in for the process of interest.

The target in test [14] is Cytochrome P450 2C9 (Homo sapiens) (UniProt P11712). Put plainly: Cytochrome P450 Family 2 Subfamily C Member 9 (CYP2C9) small molecule antagonists: luciferase reporter qHTS assay (AID 1671198). Further: nearly all actives have a fitted effect of over 50% in size. Further: potency means the concentration at half of the fitted maximal effect. The essentials: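 P450-Glo proluciferin substrate with CYP2C9 enzyme; 10 min RT preincubation, then NADPH regeneration 1 h at 37C; luciferin detection reagent 20 min RT, luminescence in relative luminescence units.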
Cytochrome P450 2C9 (Homo sapiens), sequence (P11712 whole entry, looked up): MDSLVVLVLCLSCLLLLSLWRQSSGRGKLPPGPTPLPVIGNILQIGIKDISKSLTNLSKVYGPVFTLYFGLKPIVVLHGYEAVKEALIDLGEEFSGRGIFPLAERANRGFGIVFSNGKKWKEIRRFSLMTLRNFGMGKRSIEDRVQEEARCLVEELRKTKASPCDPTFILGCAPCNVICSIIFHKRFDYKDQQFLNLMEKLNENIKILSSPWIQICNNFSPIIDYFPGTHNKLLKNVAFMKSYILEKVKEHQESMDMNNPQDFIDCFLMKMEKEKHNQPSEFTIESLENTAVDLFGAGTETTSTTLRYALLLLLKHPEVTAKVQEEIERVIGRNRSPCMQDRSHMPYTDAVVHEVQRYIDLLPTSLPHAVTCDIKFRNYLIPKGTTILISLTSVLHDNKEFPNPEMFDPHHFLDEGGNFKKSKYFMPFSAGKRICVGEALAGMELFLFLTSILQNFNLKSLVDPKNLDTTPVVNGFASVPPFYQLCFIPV

Test [15] has as its target Cytochrome P450 1A2 (Homo sapiens) (UniProt P05177). Description: Cytochrome P450 Family 1 Subfamily A Member 2 (CYP1A2) small molecule antagonists: luciferase reporter qHTS assay (AID 1671199). Further: nearly all actives have a fitted effect of over 50% in size. Further: potency means the concentration at half of the fitted maximal effect. The essentials:
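P450-Glo CYP1A2 enzyme–proluciferin substrate mix with compound 10 min at room temperature, then NADPH regeneration 1 h at room temperature. Luciferin detection reagent added, luminescence read after 20 min; furafylline positive control.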

Test [16] addresses Voltage-gated inwardly rectifying potassium channel KCNH2 (Homo sapiens) (UniProt Q12809). Description: Human Ether-a-go-go-Related Gene (hERG) channel small molecule antagonists: fluorescence cell-based qHTS assay (AID 1671200). An outline of the steps:
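Quantitative HTS in hERG-U2OS cells: thallium entry through the channel reports activity, read as continuous 480/540 nm fluorescence over 2 min after stimulus addition.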
(In general: The hERG channel carries a current that helps repolarise heart muscle cells.)

Test [17] concerns the target Cytochrome P450 3A4 (Homo sapiens) (UniProt P08684). Description: Cytochrome P450 Family 3 Subfamily A Member 4 (CYP3A4) small molecule antagonists: luciferase reporter qHTS assay (AID 1671201). An outline of the steps:
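Inhibition of CYP3A4 is measured as loss of light: the enzyme converts a proluciferin substrate to luciferin, detected luminescently. Reaction ran 1 h at room temperature with NADPH regeneration after a 10 min compound preincubation.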

Test [18] is described as follows: Caspase-3/7 induction in HepG2 cells by small molecules, qHTS assay (AID 1346978). Further: nearly all actives have a fitted effect of over 15% in size. An outline of the steps:
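Wild-type HepG2 cells, 2,000/well, settled 5 hr at 37 C and 5% CO2, then compound-treated for 17 hr; caspase-3/7 activity read by luminescent Caspase-Glo 3/7 after 30 min at room temperature.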

The target of test [19] is Cytochrome P450 2D6 (Homo sapiens) (UniProt P10635). Put plainly: Cytochrome P450 Family 2 Subfamily D Member 6 (CYP2D6) small molecule antagonists: luciferase reporter qHTS assay (AID 1671196). Further: nearly all actives have a fitted effect of over 50% in size. Further: potency means the concentration at half of the fitted maximal effect. An outline of the steps: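 Cell-free P450-Glo system: CYP2D6 with proluciferin substrate was pre-incubated with compound for 10 min, then reacted with NADPH regeneration for 1 h at room temperature. Luciferin product was detected after 20 min, and data were reported as relative luminescence units.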
Cytochrome P450 2D6 (Homo sapiens), sequence (P10635 whole entry, looked up): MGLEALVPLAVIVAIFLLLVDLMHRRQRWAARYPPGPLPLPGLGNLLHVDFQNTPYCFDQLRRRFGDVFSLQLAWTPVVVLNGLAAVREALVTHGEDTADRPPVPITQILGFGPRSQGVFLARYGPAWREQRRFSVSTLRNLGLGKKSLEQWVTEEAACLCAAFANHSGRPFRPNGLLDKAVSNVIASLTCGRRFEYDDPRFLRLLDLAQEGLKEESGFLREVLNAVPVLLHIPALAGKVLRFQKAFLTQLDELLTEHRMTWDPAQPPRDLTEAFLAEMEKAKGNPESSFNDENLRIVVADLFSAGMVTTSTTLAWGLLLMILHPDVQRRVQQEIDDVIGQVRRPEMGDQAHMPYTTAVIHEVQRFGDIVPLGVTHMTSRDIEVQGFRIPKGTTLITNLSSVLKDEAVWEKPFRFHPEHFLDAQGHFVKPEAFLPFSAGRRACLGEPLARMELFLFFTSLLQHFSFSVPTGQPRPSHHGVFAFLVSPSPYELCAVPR

Each structure is given as a SMILES string. Several values for one entry are separate records, joined by “and”; a condition that tells them apart may be missing. Equal entries are not always repeated. Inconclusive results are not listed. Some compounds were tested as several samples or in several runs, with calls that do not always agree. Activity calls are given as the source filed them. Unless noted, the call rests on the fitted dose curve; in most records, active means well fitted curve in the direction sought with a large enough effect in the repeat runs; inconclusive means weak or mixed curves; inactive means no such curve, though single readings can be large; an effect the other way counts as inactive or inconclusive.
On the % scale 0 is the no-effect control and ±100 the full control effect.

Cytochrome P450 3A4 (Homo sapiens), sequence (P08684 whole entry, looked up): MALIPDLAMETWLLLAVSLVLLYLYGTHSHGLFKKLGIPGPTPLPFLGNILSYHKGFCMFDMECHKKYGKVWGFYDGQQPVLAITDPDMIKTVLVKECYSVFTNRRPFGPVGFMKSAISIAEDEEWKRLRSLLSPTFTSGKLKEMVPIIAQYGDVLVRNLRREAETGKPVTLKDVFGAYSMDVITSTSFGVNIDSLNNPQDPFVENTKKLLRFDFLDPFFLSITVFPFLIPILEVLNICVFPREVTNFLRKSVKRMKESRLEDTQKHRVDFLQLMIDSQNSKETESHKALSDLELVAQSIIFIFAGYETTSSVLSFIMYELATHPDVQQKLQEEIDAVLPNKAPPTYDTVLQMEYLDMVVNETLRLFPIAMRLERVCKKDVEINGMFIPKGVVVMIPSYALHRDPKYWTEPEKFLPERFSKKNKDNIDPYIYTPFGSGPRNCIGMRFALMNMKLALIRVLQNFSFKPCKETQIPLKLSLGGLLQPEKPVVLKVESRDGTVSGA
Acetylcholinesterase (Homo sapiens), sequence (P22303 whole entry, looked up): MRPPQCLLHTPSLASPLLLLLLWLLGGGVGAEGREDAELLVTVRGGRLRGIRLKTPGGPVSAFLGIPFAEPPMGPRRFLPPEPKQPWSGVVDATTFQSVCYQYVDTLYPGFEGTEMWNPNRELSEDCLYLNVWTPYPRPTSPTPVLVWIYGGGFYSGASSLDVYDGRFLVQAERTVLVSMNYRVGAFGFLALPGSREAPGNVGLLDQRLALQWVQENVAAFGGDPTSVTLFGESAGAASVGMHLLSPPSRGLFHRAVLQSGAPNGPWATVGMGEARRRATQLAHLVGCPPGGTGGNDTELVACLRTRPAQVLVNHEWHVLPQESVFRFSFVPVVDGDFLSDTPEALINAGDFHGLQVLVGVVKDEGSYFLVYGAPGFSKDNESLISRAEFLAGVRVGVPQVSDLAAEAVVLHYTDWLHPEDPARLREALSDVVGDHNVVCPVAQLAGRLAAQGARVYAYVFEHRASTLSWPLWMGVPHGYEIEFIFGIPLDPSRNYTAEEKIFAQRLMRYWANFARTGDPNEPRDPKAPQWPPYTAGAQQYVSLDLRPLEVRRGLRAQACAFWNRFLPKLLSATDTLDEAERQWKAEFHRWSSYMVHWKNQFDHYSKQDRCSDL
Voltage-gated inwardly rectifying potassium channel KCNH2 (Homo sapiens), sequence (Q12809 whole entry, looked up): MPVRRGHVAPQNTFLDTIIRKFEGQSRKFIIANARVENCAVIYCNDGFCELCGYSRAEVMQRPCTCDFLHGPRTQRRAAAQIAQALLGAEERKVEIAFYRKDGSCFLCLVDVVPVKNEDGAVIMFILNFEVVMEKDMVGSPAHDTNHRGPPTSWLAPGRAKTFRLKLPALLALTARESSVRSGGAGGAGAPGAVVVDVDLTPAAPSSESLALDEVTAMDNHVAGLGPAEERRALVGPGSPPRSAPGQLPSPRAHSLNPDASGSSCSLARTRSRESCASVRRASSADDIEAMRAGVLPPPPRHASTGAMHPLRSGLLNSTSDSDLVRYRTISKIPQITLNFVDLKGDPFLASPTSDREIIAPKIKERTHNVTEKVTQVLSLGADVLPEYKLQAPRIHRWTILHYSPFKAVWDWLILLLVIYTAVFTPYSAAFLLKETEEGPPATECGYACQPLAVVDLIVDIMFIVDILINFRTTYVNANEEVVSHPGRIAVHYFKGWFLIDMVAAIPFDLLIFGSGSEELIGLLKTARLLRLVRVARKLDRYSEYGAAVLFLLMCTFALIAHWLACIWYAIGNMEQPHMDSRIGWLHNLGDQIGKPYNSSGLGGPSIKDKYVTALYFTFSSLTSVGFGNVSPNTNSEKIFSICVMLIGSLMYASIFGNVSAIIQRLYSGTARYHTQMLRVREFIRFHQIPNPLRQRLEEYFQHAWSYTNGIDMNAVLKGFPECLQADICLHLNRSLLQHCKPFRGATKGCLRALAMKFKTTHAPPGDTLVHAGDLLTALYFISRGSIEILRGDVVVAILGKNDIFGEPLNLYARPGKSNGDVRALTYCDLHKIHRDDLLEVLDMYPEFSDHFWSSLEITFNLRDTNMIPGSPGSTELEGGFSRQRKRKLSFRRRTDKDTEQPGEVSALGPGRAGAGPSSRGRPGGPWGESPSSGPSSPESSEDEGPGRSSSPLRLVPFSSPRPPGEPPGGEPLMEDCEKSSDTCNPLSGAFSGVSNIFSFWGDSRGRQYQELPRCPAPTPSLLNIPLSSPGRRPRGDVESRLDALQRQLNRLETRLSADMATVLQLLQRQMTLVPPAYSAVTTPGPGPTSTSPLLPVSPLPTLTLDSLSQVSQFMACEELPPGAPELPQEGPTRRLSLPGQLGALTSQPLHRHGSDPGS
Cytochrome P450 2C19 (Homo sapiens), sequence (P33261 whole entry, looked up): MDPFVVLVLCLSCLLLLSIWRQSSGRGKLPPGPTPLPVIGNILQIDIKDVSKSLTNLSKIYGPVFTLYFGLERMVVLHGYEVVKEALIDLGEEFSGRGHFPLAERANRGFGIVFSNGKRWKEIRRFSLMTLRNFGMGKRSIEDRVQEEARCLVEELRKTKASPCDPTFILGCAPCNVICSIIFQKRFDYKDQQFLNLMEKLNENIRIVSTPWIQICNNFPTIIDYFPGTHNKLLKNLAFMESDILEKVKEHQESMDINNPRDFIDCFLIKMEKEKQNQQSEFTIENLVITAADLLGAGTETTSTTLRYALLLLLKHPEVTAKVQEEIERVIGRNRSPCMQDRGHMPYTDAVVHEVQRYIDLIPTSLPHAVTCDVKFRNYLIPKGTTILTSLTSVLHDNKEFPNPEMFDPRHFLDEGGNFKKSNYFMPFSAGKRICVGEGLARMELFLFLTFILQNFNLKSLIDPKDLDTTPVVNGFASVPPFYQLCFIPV
Cytochrome P450 1A2 (Homo sapiens), sequence (P05177 whole entry, looked up): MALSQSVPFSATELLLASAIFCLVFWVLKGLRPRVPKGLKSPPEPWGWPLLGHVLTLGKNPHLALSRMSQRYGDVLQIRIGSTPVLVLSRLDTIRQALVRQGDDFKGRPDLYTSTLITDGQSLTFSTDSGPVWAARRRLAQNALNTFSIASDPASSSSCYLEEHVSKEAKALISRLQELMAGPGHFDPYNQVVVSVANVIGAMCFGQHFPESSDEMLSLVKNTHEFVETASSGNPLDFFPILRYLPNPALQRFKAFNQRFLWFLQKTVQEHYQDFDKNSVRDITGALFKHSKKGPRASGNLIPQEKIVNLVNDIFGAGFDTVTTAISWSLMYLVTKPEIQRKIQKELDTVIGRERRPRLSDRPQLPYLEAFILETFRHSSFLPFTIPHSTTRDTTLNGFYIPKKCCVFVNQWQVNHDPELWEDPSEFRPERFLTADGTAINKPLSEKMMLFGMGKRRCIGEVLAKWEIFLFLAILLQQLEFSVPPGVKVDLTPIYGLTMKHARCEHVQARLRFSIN

Take `c1ccc2c(c1)sc1ccccc12`: the Potency result in test [1], in test [2], in [3], in [4], in test [5] and in test [8] was “inactive” each time. The Potency result in test [9], in [10], in test [11], in test [12], in test [14] and in test [16] was “inactive” throughout. For the same compound, in [17], the Potency entry is “inactive”. In addition, the max activation in test [6] is -3.19% (inactive). Moreover, the compound was called inactive in test [7]. The Potency was 39.9 µM (active) and inactive in [13]; 3.17 µM (active) and 2.57 µM (active) in [15].

Take `C=C(C)C(=O)OCCCCOC(=O)C(=C)C`: the Potency entry in test [1], in test [18], in test [3], in test [5], in test [10] and in [11] was “inactive” in each case. Further, the Potency entry in test [12], in test [19], in test [16] and in test [17] was “inactive” in each case. In addition, the Potency in [13] is 7.96 µM (active); in test [14] it was 39.9 µM (active); in [15], 25.2 µM (active).

Turning to `O=C([O-])c1ccccn1.O=C([O-])c1ccccn1.O=C([O-])c1ccccn1.[Cr+3]`, the Potency result in [1], in [18], in test [3], in test [4], in [5] and in test [10] was “inactive” each time. Moreover, the Potency result in test [11], in [12] and in test [16] was “inactive” in each case. The Potency in test [19] and in [15] was 79.9 µM (active) each time.

Regarding `O=C(CCl)CCl`, the Potency entry in test [1], in [18], in [3], in test [4], in [9] and in [10] was “inactive” throughout. For the same compound, the Potency result in [11], in [12], in test [13], in test [14], in test [15] and in [16] was “inactive” in each case. In [17], the Potency entry was “inactive”. In test [5], the Potency was 56.5 µM (active) and 61.1 µM (active).

Consider `O=C(O)c1ccc(=O)[nH]c1`, for which the Potency result in test [1], in [18], in [3], in [4], in test [5] and in test [9] was “inactive” in each case. The Potency entry in test [10], in test [11], in test [12], in test [19], in test [13] and in test [14] was “inactive” in each case. Besides, the Potency result in [15], in test [16] and in test [17] was “inactive” in each case.

As to `C[C@H]1O[C@H](OC2[C@@H](O)[C@@H](O)C(O)[C@H](O)[C@H]2O)[C@@H](N)C[C@@H]1N=C(N)C(=O)O` (some centres undefined), the Potency result in test [1], in test [18], in test [3], in test [4], in test [5] and in test [9] was “inactive” each time. For the same compound, the Potency entry in test [10], in test [11], in [12], in test [19], in test [13] and in test [14] was “inactive” in each case. Moreover, the Potency result in test [16] and in test [17] was “inactive” in each case.

Turning to `C[N+]1(CCF)[C@@H]2CC[C@H]1CC(OC(=O)C(O)(c1ccccc1)c1ccccc1)C2` (some centres undefined), the Potency entry in test [1], in test [18], in test [3], in test [4], in test [5] and in test [10] was “inactive” each time. For the same compound, the Potency entry in [12], in test [13], in [14], in [15], in [16] and in test [17] was “inactive” throughout. Further, the Potency in test [19] was 17.4 µM (active).

In the case of `CCOP(=S)(S)OCC`, the Potency result in test [1], in test [18], in test [3], in test [10], in test [12] and in [19] was “inactive” throughout. The Potency result in test [16] and in test [17] was “inactive” each time. Further, the Potency is 16.7 µM (active) in [9], 42.1 µM (active) in test [11], 33.4 µM (active) in [13] and 21.1 µM (active) in test [14].
